Measured values: the supplement of paper PMC8728848
The entries come from a sample that favours the strongest signals as a whole.

Tests used:
Experiment in all cases: glycan array binding signal (z-score within array); higher = stronger binding
Settings in all cases: glycan notation: IUPAC condensed, linker removed
[1] = target: GlcNAc(b1-2)[GlcNAc(b1-4)]Man(a1-3)[GlcNAc(b1-2)Man(a1-6)]Man(b1-4)GlcNAc(b1-4)GlcNAc
In short: (§1)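 The Consortium for Functional Glycomics database supplied 3228 glycan arrays, of which those lacking an available protein sequence were dropped. The binding signal, a within-array Z-score, was averaged across arrays of the same protein sequence and across linkers. Negative scores can be read as non-binding.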

[2] = target: GlcNAc(b1-2)[GlcNAc(b1-4)]Man(a1-3)[GlcNAc(b1-4)][GlcNAc(b1-2)[GlcNAc(b1-6)]Man(a1-6)]Man(b1-4)GlcNAc(b1-4)[Fuc(a1-6)]GlcNAc
In short: as §1

GlcNAc(b1-3)Gal = target: GlcNAc(b1-3)Gal
In short: as §1

[3] = target: GlcNAc(b1-3)Gal(b1-4)GlcNAc(b1-2)[GlcNAc(b1-3)Gal(b1-4)GlcNAc(b1-6)]Man(a1-6)[GlcNAc(b1-3)Gal(b1-4)GlcNAc(b1-2)Man(a1-3)]Man(b1-4)GlcNAc(b1-4)GlcNAc
In short: as §1

[4] = target: GlcNAc(b1-3)Gal(b1-4)GlcNAc(b1-3)Gal(b1-4)GlcNAc(b1-2)Man(a1-3)[GlcNAc(b1-3)Gal(b1-4)GlcNAc(b1-3)Gal(b1-4)GlcNAc(b1-2)Man(a1-6)]Man(b1-4)GlcNAc(b1-4)GlcNAc
In short: as §1

[5] = target: GlcNAc(b1-4)Gal(b1-4)GlcNAc
In short: as §1

[6] = target: GlcNAc(b1-4)GlcNAc(b1-4)GlcNAc
In short: as §1

[7] = target: GlcNAc(b1-6)Gal(b1-4)GlcNAc
In short: as §1

Man(a1-2)Man(a1-3)Man = target: Man(a1-2)Man(a1-3)Man
In short: as §1

[8] = target: Man(a1-2)Man(a1-6)[Man(a1-3)]Man(a1-6)[Man(a1-2)Man(a1-2)Man(a1-3)]Man
In short: as §1

[9] = target: Man(a1-3)[Man(a1-6)]Man(a1-6)[Man(a1-3)]Man
In short: as §1

MurNAc(b1-4)GlcNAc = target: MurNAc(b1-4)GlcNAc
In short: as §1

[10] = target: Neu5Ac(a2-3)Gal(b1-4)GlcNAc(b1-2)[Neu5Ac(a2-3)Gal(b1-4)GlcNAc(b1-4)]Man(a1-3)[GlcNAc(b1-4)][Neu5Ac(a2-3)Gal(b1-4)GlcNAc(b1-4)Man(a1-6)]Man(b1-4)GlcNAc(b1-4)GlcNAc
In short: as §1

[11] = target: Neu5Ac(a2-3)Gal(b1-4)GlcNAc(b1-2)[Neu5Ac(a2-3)Gal(b1-4)GlcNAc(b1-6)]Man(a1-6)[Neu5Ac(a2-3)Gal(b1-4)GlcNAc(b1-2)Man(a1-3)]Man(b1-4)GlcNAc(b1-4)GlcNAc
In short: as §1

[12] = target: Neu5Ac(a2-3)Gal(b1-4)GlcNAc(b1-3)Gal(b1-4)GlcNAc(b1-3)Gal(b1-4)GlcNAc(b1-2)Man(a1-3)[Neu5Ac(a2-3)Gal(b1-4)GlcNAc(b1-3)Gal(b1-4)GlcNAc(b1-3)Gal(b1-4)GlcNAc(b1-2)Man(a1-6)]GalNAc
In short: as §1

[13] = target: Neu5Ac(a2-3)Gal(b1-4)GlcNAc(b1-3)[Neu5Ac(a2-3)Gal(b1-4)GlcNAc(b1-6)]GalNAc
In short: as §1

[14] = target: Neu5Ac(a2-3)Gal(b1-4)[Fuc(a1-3)]GlcNAc(b1-3)Gal(b1-4)[Fuc(a1-3)]GlcNAc(b1-3)Gal(b1-4)[Fuc(a1-3)]GlcNAc
In short: as §1

[15] = target: Neu5Ac(a2-3)Gal(b1-4)[Fuc(a1-3)]GlcNAc(b1-3)GalNAc
In short: as §1

[16] = target: Neu5Ac(a2-3)[GalNAc(b1-4)]Gal(b1-4)GlcNAc
In short: as §1

[17] = target: Neu5Ac(a2-6)Gal(b1-4)GlcNAc(b1-2)Man(a1-6)[GlcNAc(b1-2)Man(a1-3)]Man(b1-4)GlcNAc(b1-4)GlcNAc
In short: as §1

[18] = target: Neu5Ac(a2-6)Gal(b1-4)GlcNAc(b1-3)Gal(b1-4)GlcNAc(b1-3)Gal(b1-4)GlcNAc(b1-2)Man(a1-3)[Neu5Ac(a2-6)Gal(b1-4)GlcNAc(b1-3)Gal(b1-4)GlcNAc(b1-3)Gal(b1-4)GlcNAc(b1-2)Man(a1-6)]GalNAc
In short: as §1

[19] = target: Neu5Ac(a2-6)Gal(b1-4)GlcNAc(b1-3)Gal(b1-4)[Fuc(a1-3)]GlcNAc(b1-3)Gal(b1-4)[Fuc(a1-3)]GlcNAc
In short: as §1

[20] = target: Neu5Ac(a2-8)Neu5Ac(a2-3)Gal(b1-4)Glc
In short: as §1

[21] = target: Neu5Gc(a2-3)Gal(b1-3)[Fuc(a1-4)]GlcNAc
In short: as §1

[22] = target: Neu5Gc(b2-6)Gal(b1-4)GlcNAc
In short: as §1

B1: SP15308C-bot-338-23-338 (Bacteroides ovatus) (protein)
chain: DEWTDEQFKQLISFKTQPGGWGVTDVHVRYANSAKYTYNLPVLVSGSTDNTDDRLVSFSLRDDTLDILNFEKFGNRPELYFRELPQKYYSFPKELTIPAGQSHALLPIEFSLDGLDDSQKWALPLKVCEDANGTYAVNPRKYYRTAVLRPILFNEFSGRFSGSSLLGTMAGESDIKFSSTEIKLNVVTDSIVFFYAGQRTEDYEDRINYKVFLQFTGDKVDSKKDLYKMKIWAENEKLKFNSYSTPTYKVSSEMDATKTYLKHTYIVISDIDFDFVDYTSVPNYEIEYNMKGGLSVSRDLDTRKPDEDQGSDSKWW
glycan array binding signal (z-score) [1]: -0.931
glycan array binding signal (z-score) [2]: -0.818
glycan array binding signal (z-score) (GlcNAc(b1-3)Gal): -0.756
glycan array binding signal (z-score) [3]: 0.124
glycan array binding signal (z-score) [4]: 2.87
glycan array binding signal (z-score) [5]: -0.205
glycan array binding signal (z-score) [6]: -0.098
glycan array binding signal (z-score) [7]: -0.182
glycan array binding signal (z-score) (Man(a1-2)Man(a1-3)Man): 0.722
glycan array binding signal (z-score) [8]: -0.109
glycan array binding signal (z-score) [9]: 0.294
glycan array binding signal (z-score) (MurNAc(b1-4)GlcNAc): -0.64
glycan array binding signal (z-score) [10]: -0.025
glycan array binding signal (z-score) [11]: 0.382
glycan array binding signal (z-score) [12]: 0.621
glycan array binding signal (z-score) [13]: -0.252
glycan array binding signal (z-score) [14]: -0.739
glycan array binding signal (z-score) [15]: 3.23
glycan array binding signal (z-score) [16]: -0.753
glycan array binding signal (z-score) [17]: -0.62
glycan array binding signal (z-score) [18]: 2.46
glycan array binding signal (z-score) [19]: -0.639
glycan array binding signal (z-score) [20]: -0.032
glycan array binding signal (z-score) [21]: 0.492
glycan array binding signal (z-score) [22]: 0.812
